Screening results: PubChem, National Center for Advancing Translational Sciences (NCATS)
Luciferase inh: Photinus pyralis luciferase inhibition; P08659; purified P. pyralis luciferase, luminescence, biochemical; Potency, µM (titrated, usually from 115 µM), actives largely listed as inhibitors; 76,000 compounds, 2.5% hits; note: nearly all actives have a fitted effect of over 65% in size
Target sequence (P08659 whole entry, looked up): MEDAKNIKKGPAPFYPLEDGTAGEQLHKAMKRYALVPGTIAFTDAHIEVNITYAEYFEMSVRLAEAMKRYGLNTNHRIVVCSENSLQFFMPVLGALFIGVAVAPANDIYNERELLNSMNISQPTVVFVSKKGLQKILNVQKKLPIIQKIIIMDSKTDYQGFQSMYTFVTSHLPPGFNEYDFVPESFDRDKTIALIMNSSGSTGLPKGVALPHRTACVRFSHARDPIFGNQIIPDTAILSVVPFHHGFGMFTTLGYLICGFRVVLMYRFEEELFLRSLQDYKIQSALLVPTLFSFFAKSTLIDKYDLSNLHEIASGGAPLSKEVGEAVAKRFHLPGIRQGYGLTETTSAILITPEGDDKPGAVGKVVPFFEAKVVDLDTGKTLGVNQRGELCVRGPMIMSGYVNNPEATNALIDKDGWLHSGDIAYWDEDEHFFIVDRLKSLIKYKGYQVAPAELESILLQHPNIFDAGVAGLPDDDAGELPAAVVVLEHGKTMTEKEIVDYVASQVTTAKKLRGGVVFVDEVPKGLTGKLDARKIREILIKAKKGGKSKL
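Purified P. pyralis luciferase (10nM final) in 50mM Tris acetate pH 7.5, 10mM Mg acetate, 0.01% Tween-20, 0.05% BSA with 10uM D-luciferin and 10uM ATP. Compounds titrated qHTS. Luminescence imaged on CCD.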
NPR1 antag: blocks ANP-stimulated signaling of human Npr1 receptor. P16066. AID 1347048. 76,000 compounds, 1.6% hits. HEK293 hNpr1 GloSensor cGMP, ANP-stimulated luminescence. Potency, µM (top dose mostly 46.3 µM), without a hit: top-dose activity change, negative = inhibition, usual class: inhibitors; calls by dose curve; note: nearly all actives have a fitted effect of over 60% in size
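HEK293 cells stably expressing human Npr1 and cGMP GloSensor pGS-40F, loaded 2 h with 2% GloSensor reagent, given compound 30 min at room temperature. Luminescence read before and 20 min after 0.1 nM hNppA.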
HEK293 tox: HEK 293 cell cytotoxicity | 94,000 compounds, 6.6% hits | AID 1345083 | Potency, µM (series often up to 115 µM), for inactives: at the highest dose activity change, negative = cytotoxicity, hits mostly inhibitors | HEK 293 viability, ATP luminescence (CellTiter-Glo), 48-72 h; note: nearly all actives have a fitted effect of over 60% in size
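CellTiter-Glo luminescence (cellular ATP) was read after 48 or 72 hr of compound exposure at 37 degree Celsius. Cells were HEK 293 plated at 250 cells/well.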
3T3 cytotox: kills NIH 3T3 cells; NIH 3T3 viability, CellTiter-Glo ATP luminescence, 48-72 h; Potency, µM (doses to about 96.7 µM), inactives show top-dose activity change, negative = cytotoxicity, actives largely listed as inhibitors; AID 1345082; 94,000 compounds, 4.3% hits; note: nearly all actives have a fitted effect of over 55% in size
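NIH 3T3 cells at 400 cells/well received 23 nL of compound by pintool and were incubated 48 or 72 h at 37 °C. Viability was read as ATP-coupled CellTiter-Glo luminescence.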
* hit, by the source's call; i = inactive; ? = inconclusive; · = no result shown; [ ] = dose if it differs, or a comment. A selection: hits, their analogues and other compounds. The true share with any hit is near 11%. Unless noted, calls come from the whole dose curve; as a rule, active = well fitted curve in the direction sought with a large enough effect; inconclusive = small, poorly fitted or top-dose-only effect, or another doubt; inactive = no such curve, though single readings can be large; an effect the other way counts as inactive or inconclusive. % is set by controls: 0 for no effect and ±100 for the full control effect; potency is the fitted concentration of half-maximal effect.

SMILES	Luciferase inh	NPR1 antag	HEK293 tox	3T3 cytotox
Cc1ccccc1CN1Cc2nc(-c3cnn(C)c3)ccc2OCC1=O	i	4%[70.6 µM]	100µM*	32µM*
CCn1ncc(NC(=O)Cn2ncc3cc(-c4cccc(C#N)c4)ccc32)n1	i	?	25µM*	?
O=C(c1ccc(C(F)(F)F)cc1)N1CCC2(C1)C(=NC1CCCCC1)NC(=O)N2c1cccnc1 (stereo not drawn)	·	·	i	-2%
Cc1noc(-c2ccc(OC(F)(F)F)cc2)c1C(=O)NCCc1ccc(F)cc1	i	-3%	?	-26%
COc1ccc(Nc2ccnc(N3CCCC(C(=O)N4CCN(C)CC4)C3)n2)cc1 (stereo not drawn)	·	·	?	-26%
Cc1ccc(C(C)NC(=O)CNC23CC4CC(CC(C4)C2)C3)cc1 (stereo not drawn)	i	-1%	?	?
OCC1(Cc2ccccc2Cl)CCN(Cc2cc3ccccc3o2)CC1	i	?	18µM*	?
COc1ccccc1-c1noc(-c2nc(-c3ccncc3)no2)n1	i	-5%	-2%	5%
CC1=C[C@@H](CN(C)CCN(C)C)[C@H](C(C)C)C[C@H]1Cc1nnc(-c2ccccc2)o1	i	2%[70.6 µM]	45µM*	28µM*
Cn1cccc1CN1CCC(N2C(=O)C(OCC3CC3)C23CCCCC3)CC1 (stereo not drawn)	i	-15%	45µM*	?
Cc1ccc(F)cc1CNC(=O)CCc1nnc(CCc2c[nH]c3ccccc23)o1	?	1%	?	?
COC1CCC(C(=O)N2CC(CNc3ccccc3)C3(C2)CN(c2ccccc2)C3)CC1 (stereo not drawn)	i	-5%[70.6 µM]	63µM*	45µM*
O=C(Nc1ccc(Cl)cc1)N1CCN(c2nccc(Nc3ccccc3F)n2)CC1	·	·	28µM*	?
CCN1C(=O)CCc2cc(NC(=O)CC(C)C)ccc21	i	-2%	10%	-5%
CNC(=O)C1CCN(c2nccc(Nc3ccc(OC)cc3)n2)CC1	·	·	-20%[172 µM]	?
COc1ccccc1Nc1ccnc(N2CCC(NC(=O)c3ccccc3F)CC2)n1	·	·	?	-27%
COc1ccc(C(=O)NC2CCN(Cc3cccc(-c4ccccc4OC)c3)CC2)cc1	·	·	22µM*	?
Cc1nc(C(=O)N2CC[C@H](NC(=O)C3CCNCC3)C[C@H]2C(=O)N[C@@H](Cc2cccs2)C(N)=O)cs1	i	3%	1%	4%
O=C(Nc1ccc2c(N3CCCCC3)ncnc2c1)c1ccc(F)cc1	?	-19%	?	28µM*
O=C(C[C@@H]1CCNC[C@@H]1Cc1cc(-c2ccc(F)cc2)on1)Nc1nccs1	i	-2%[70.6 µM]	100µM*	100µM*
Fc1ccc2nc([C@H]3CCN(Cc4ncc[nH]4)C3)[nH]c2c1	i	-3%[70.6 µM]	?	?
COc1ccc(CCNC(=O)c2c(C)noc2-c2ccc(OC(F)(F)F)cc2)cc1	i	-2%	50µM*	-16%
Cc1noc(C)c1-c1cc2c(cc(C)n2C)c(N2CCN(c3ccccn3)CC2)n1	i	3%[70.6 µM]	63µM*	45µM*
CN1CCCC1COc1ccc2c(n1)CN(Cc1ccc(C(F)(F)F)cc1)C(=O)CO2 (stereo not drawn)	i	-2%[70.6 µM]	?	?
O=C(CC(c1ccc(Cl)cc1)c1c[nH]c2ccc([N+](=O)[O-])cc12)N1CCOCC1 (stereo not drawn)	i	?	40µM*	?
COC(=O)N1CCc2nc(-c3ccc(OC)cc3)nc(-c3ccccc3)c2C1	i	-15%	?	?
CC(=O)NC1CCN(c2ccnc3ccnn23)CC1	·	·	-4%	-3%
O=C(c1ccc(F)cc1Cl)N1CCN(c2cc(C(F)(F)F)ncn2)CC1	i	-9%	?	-24%
CNC(=O)CCn1ncc2cc(OCc3ccccc3-c3ccc(F)cc3)ccc21	?	-10%[70.6 µM]	71µM*	?
COc1ccc(F)cc1-c1cccc(C(=O)O)c1	·	·	-4%[172 µM]	-10%[138 µM]
